Measurements taken from PubChem BioAssay.
Several values for one entry are separate records, joined by “and”; a condition that tells them apart may be missing. Equal entries are not always repeated. For some of these results: Measured potencies and affinities stand elsewhere. Activity calls are given as the source filed them.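 How the source made its calls, unless noted: active means thallium flux through the channel raised or lowered by more than 3 SD from vehicle-only wells, actives on both sides; inactive means the rest.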

How the values were obtained:
[1] = blockers of polyQ-driven CASP3 activation – cell-based (AID 1583); conditions: polyglutamine-induced caspase-3 activation, cell assay; stronger effect = higher value;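 tested at 10 µM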
[2] = yeast 75Q aggregation reduction – 75Q-TubU reporter (AID 1593); conditions: Yeast 75Q polyglutamine aggregation reporter
[3] = restoration of touch response, mutant HTT neurons – whole organism, C. elegans mechanosensory neurons, N-terminal huntingtin (AID 1599); conditions: C. elegans polyQ-huntingtin mechanosensory neurons, stronger effect = higher value
[4] = blockers of cytochrome c efflux from mitochondria – biochemical, purified mitochondria (AID 1603); conditions: stronger effect = lower value;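 further: mouse liver mitochondria challenged with calcium chloride; signal normalized to the plate average as 100%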
[5] = polyglutamine aggregate formation blockers (AID 1604); conditions: polyglutamine-induced protein aggregation inhibition assay; stronger effect = higher value; tested at 2.5 µM
[6] = glutamate transport activators, MN-1 cells, MN-1 cell line (AID 1612); conditions: MN-1 motor neuron cells, stronger effect = higher value;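 further: tested at 1 µM final; 0% = mean of DMSO vehicle wells on each plate; positive means more glutamate uptake than control and negative means less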
[7] = 75Q-TubH aggregate inhibition, S. cerevisiae, yeast (AID 1616); conditions: S. cerevisiae 75Q-TubH polyglutamine aggregation suppression; stronger effect = higher value
[8] = compounds altering viability of human ES cells (AID 493140; call rule not given here;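 further: cells exposed to compounds for four days before counting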); conditions: human embryonic stem cell survival screen; stronger effect = higher value
[9] = signal quenchers or enhancers, Cy5 substrate/SSB – biochemical, NIH Clinical Collection, E. coli SSB, artefact control for HCV NS3 helicase inhibitor project (AID 743268; call rule not given here); conditions: Cy5-oligo bound E. coli SSB, fluorescence interference
[10] = modulation of C. elegans fzo-1 (AID 1259413; call rule not given here;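 further: fzo-1 mutant C. elegans worms in liquid wells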); conditions: C. elegans fzo-1 modulator screen, mean read-out; stronger effect = higher value
[11] = galactose survival enhancers in mitochondrial complex I cybrids – cell-based, galactose medium, ATP luminescence, primary screen (AID 1645843;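 active means z-score of at least 1.8 in each of two replicates, scored against plate mean and spread of sample wells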;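 further: positive z means more ATP and so rescue of galactose-driven cybrid death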); conditions: complex I mutant cybrid cells, 72 h, stronger effect = higher value
F380Y/beta1 = experiment: BK channel mutant inhibitors and activators – cell-based, U2OS BacMam, thallium flux, beta subunits, selectivity assay, profiling panel (AID 1259406); conditions: U2OS BacMam BK variants, at 30 µM;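 further: initial slope of Thallos dye fluorescence rise after thallium is added; log ratio against the mean of 0.3% DMSO vehicle wells on the same plate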
F380Y/beta4 = experiment: as above; conditions: U2OS BacMam BK variants, at 30 µM
R275C = experiment: as above; conditions: U2OS BacMam BK variants, at 30 µM
R275C/beta1 = experiment: as above; conditions: U2OS BacMam BK variants, at 30 µM
R275C/beta2Delta = experiment: as above; conditions: U2OS BacMam BK variants, at 30 µM
R275C/beta4 = experiment: as above; conditions: U2OS BacMam BK variants, at 30 µM
R275C/Slo1WT/beta2 = experiment: as above; conditions: U2OS BacMam BK variants, at 30 µM
[12] = P. berghei load reduction in hepatocytes – cell-based, HepG2, luciferase luminescence, HepG2 viability, primary screen (AID 624349; in the data active means parasite load remaining mostly below about 12%, no sharp cut-off; inactive means mostly above about 10%;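 further: 100% = mean of DMSO negative control wells on the same plate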); conditions: P. berghei liver stage in HepG2, luciferase luminescence, concentration not given here; parasite load remaining: stronger effect = lower value; viability: measured here: HepG2 viability without parasites

| Compound | inhibition [1] | score [2] | rescue above control [3] | cytochrome c release ratio [4] | inhibition of aggregation [5] | glutamate uptake change [6] | aggregation suppression score [7] | survival [8] | fluorescence ratio [9] | mean signal [10] | z-score [11] | log fold change Tl+ flux (F380Y/beta1) | log fold change Tl+ flux (F380Y/beta4) | log fold change Tl+ flux (R275C) | log fold change Tl+ flux (R275C/beta1) | log fold change Tl+ flux (R275C/beta2Delta) | log fold change Tl+ flux (R275C/beta4) | log fold change Tl+ flux (R275C/Slo1WT/beta2) | parasite load remaining [12] | viability [12] |
| --- | --- | --- | --- | --- | --- | --- | --- | --- | --- | --- | --- | --- | --- | --- | --- | --- | --- | --- | --- | --- |
| Nc1nc(N)c2nc(-c3ccccc3)c(N)nc2n1 | 13.8% | 1.58 | 4.34 | 0.47 | 52.6% | 10.7% | 1.34 | 18.2 (inactive) | 1.01 (inactive) | 245 (inactive) | -0.725 (inactive) and 0.27 (inactive) | -0.0403 (inactive) | -0.00497 (inactive) | -0.00764 (inactive) | -0.0258 (inactive) | -0.000652 (inactive) | -0.0731 (inactive) | 0.0101 (inactive) |  |  |
| C=C(CC)C(=O)c1ccc(OCC(=O)O)c(Cl)c1Cl | 6.66% | 0.22 | 6.67 | 0.63 | 30.1% | 5.34% | 0.145 | 25.6 (inactive) | 2.96 (active) | 255 (inactive) | -0.85 (inactive) and -0.03 (inactive) | 0.1 (inactive) | 0.0312 (inactive) | -0.00646 (inactive) | 0.0596 (inactive) | 0.0176 (inactive) | -0.0645 (inactive) | 0.0108 (inactive) |  |  |
| CCCCNC(=O)NS(=O)(=O)c1ccc(C)cc1 | -1.59% | 1.02 | -3.14 | 0.7 | 52.6% | -18.9% | 0.871 | 25.3 (inactive) |  | 261 (inactive) | 0.82 (inactive) and -0.58 (inactive) and 0.93 (inactive) | 0.0157 (inactive) | 0.00157 (inactive) | -0.0266 (inactive) | -0.0147 (inactive) | 0.0266 (inactive) | -0.00534 (inactive) | -0.00827 (inactive) |  |  |
| CN(C)CCC=C1c2ccccc2CCc2ccccc21 | 5.08% | 0.94 | 17.6 | 1.57 | 70.5% | -1.53% | 0.931 | 7.08 (inactive) | 0.94 (inactive) | 243 (inactive) | -0.73 (inactive) and -1.31 (inactive) | 0.103 (inactive) | 0.189 (active) | 0.07 (inactive) | 0.106 (inactive) | 0.128 (active) | 0.135 (active) | 0.00351 (inactive) |  |  |
| C[C@H](CS)C(=O)N1CCC[C@H]1C(=O)O | 11.5% | 1.09 | -12.7 | 0.82 | 37.2% | -3.95% | 1.08 |  |  | 261 (inactive) | 0.49 (inactive) and 0.465 (inactive) and -0.54 (inactive) | -0.0696 (inactive) | 0.0146 (inactive) | 0.0445 (inactive) | -0.0207 (inactive) | 0.0269 (inactive) | -0.00777 (inactive) | 0.0231 (inactive) |  |  |
| NC(=O)N1c2ccccc2C=Cc2ccccc21 | 9.92% | 1.24 | -11.1 | 1.51 | 83.1% | -6.72% | 1.82 | 26.6 (inactive) | 1.03 (inactive) | 259 (inactive) | 0.21 (inactive) and 0.34 (inactive) and 0.265 (inactive) | -0.00275 (inactive) | -0.00351 (inactive) | 0.0472 (inactive) | 0.00405 (inactive) | 0.0457 (inactive) | -0.0824 (inactive) | -0.0474 (inactive) |  |  |
| OCCN1CCN(CCCN2c3ccccc3Sc3ccc(Cl)cc32)CC1 | -20.9% | 0.86 |  | 1.23 | 49% | 5.53% | 0.889 | 1.67 (inactive) | 1.01 (inactive) | 256 (inactive) | -1.29 (inactive) and -1.32 (inactive) | 0.097 (inactive) | 0.284 (active) | -0.201 (active) | 0.341 (active) | -0.0309 (inactive) | 0.17 (active) | -0.0801 (inactive) |  |  |
| CCN(CC)CCOC(=O)c1ccc(N)cc1 | 9.09% | 1.48 | -15 | 1.16 | 23.9% | 22.4% | 1.46 | 15.7 (inactive) | 1.06 (inactive) | 231 (inactive) | 0.17 (inactive) and -0.015 (inactive) | -0.0732 (inactive) | 0.0148 (inactive) | -0.00878 (inactive) | -0.0214 (inactive) | 0.0278 (inactive) | -0.0586 (inactive) | -0.013 (inactive) |  |  |
| O=C(CCCN1CC=C(n2c(=O)[nH]c3ccccc32)CC1)c1ccc(F)cc1 | -1.81% | 1.12 | 6.51 | 1.19 | 63.6% | 4.12% | 1.21 | 4.83 (inactive) | 0.99 (inactive) | 249 (inactive) | -0.69 (inactive) | -0.0432 (inactive) | 0.0551 (inactive) | 0.0212 (inactive) | 0.0837 (active) | 0.0699 (inactive) | 0.00129 (inactive) | 0.0371 (inactive) |  |  |
| NCC(=O)CCC(=O)O |  |  |  |  |  |  |  |  | 1.05 (inactive) | 245 (inactive) | 0.925 (inactive) | -0.00533 (inactive) | 0.0148 (inactive) | -0.000596 (inactive) | -0.0231 (inactive) | -0.0499 (inactive) | -0.0959 (inactive) | -0.117 (active) | 63.7% (inactive) and 161% (inactive) and 53.4% (inactive) | 95.6% and 83.2% and 165% |
| c1ccc2c(c1)CCCC2C1=NCCN1 (stereo unspecified) | -4.42% | 1.43 | 7.66 | 0.63 | 56.8% | 6.14% | 1.06 | 6 (inactive) | 0.97 (inactive) | 221 (inactive) | 0.18 (inactive) and 0.17 (inactive) | 0.041 (inactive) | 0.00535 (inactive) | -0.00319 (inactive) | -0.00185 (inactive) | -0.0361 (inactive) | 0.0129 (inactive) | 0.0141 (inactive) |  |  |
| CCOC(=O)[C@H](CCc1ccccc1)N[C@@H](C)C(=O)N1Cc2ccccc2C[C@H]1C(=O)O | 20.2% | 1.04 | 4.28 | 0.82 | 37.2% | 3.41% | 1.35 |  | 1.02 (inactive) | 206 (inactive) | 0.72 (inactive) and 0.435 (inactive) | -0.0839 (inactive) | -0.00668 (inactive) | -0.00535 (inactive) | 0.0226 (inactive) | 0.0266 (inactive) | 0.0169 (inactive) | 0.0209 (inactive) |  |  |
| CCCNC(=O)NS(=O)(=O)c1ccc(Cl)cc1 | 10.9% | 1.66 | -4.58 | 1.77 | 91% | -12.9% | 1.38 | 13.6 (inactive) | 0.93 (inactive) | 243 (inactive) | 0.8 (inactive) and 0.135 (inactive) | 0.0557 (inactive) | 0.0279 (inactive) | 0.0359 (inactive) | 0.0476 (inactive) | 0.0638 (inactive) | 0.017 (inactive) | -0.0244 (inactive) |  |  |
| CN(C)C(=O)Oc1ccc[n+](C)c1 | 18.4% | 1.37 | -0.24 | 0.97 | 27% | -0.9% | 1.35 |  | 1.01 (inactive) | 265 (inactive) | 0.81 (inactive) and 0.62 (inactive) | 0.0465 (inactive) | -0.0469 (inactive) | -0.0114 (inactive) | -0.0401 (inactive) | 0.0292 (inactive) | -0.0147 (inactive) | 0.0451 (inactive) | 46.4% (inactive) and 38.1% (inactive) and 33.2% (inactive) | 90.6% and 93.2% and 82.1% |
| NS(=O)(=O)c1cc2c(cc1C(F)(F)F)NCNS2(=O)=O | -8.77% | 1.38 | -10.8 | 0.95 | 91.6% | -18.5% | 1.31 | 23.1 (inactive) | 1.02 (inactive) | 224 (inactive) | 1.47 (inactive) | 0.0232 (inactive) | 0.0329 (inactive) | -0.0328 (inactive) | -0.0725 (inactive) | 0.0545 (inactive) | 0.0202 (inactive) | 0.0133 (inactive) |  |  |
| CC(C)(C)NCC(O)c1cc(O)cc(O)c1 (stereo unspecified) | 10.1% | 1.33 | -7.82 | 1.15 | 47.9% | 22.8% | 1.5 | 21.1 (inactive) | 1.05 (inactive) | 269 (inactive) | 0.355 (inactive) and 1.03 (inactive) | -0.0587 (inactive) | -0.0336 (inactive) | 0.00159 (inactive) | -0.00541 (inactive) | -0.00466 (inactive) | 0.00501 (inactive) | -0.0142 (inactive) |  |  |
| CC(CN1c2ccccc2Sc2ccccc21)N(C)C (stereo unspecified) | -21.1% | 1.87 | 27.9 | 0.77 | 66.7% | 9.05% | 1.37 | 1.42 (inactive) | 0.91 (inactive) | 245 (inactive) | -1.14 (inactive) and -0.84 (inactive) and -0.715 (inactive) | 0.16 (active) | 0.26 (active) | -0.00748 (inactive) | 0.305 (active) | 0.176 (active) | 0.0949 (inactive) | -0.0568 (inactive) |  |  |
| CN(C)CCCN1c2ccccc2CCc2ccccc21 | -29.3% | 1.28 | 5.01 | 1.3 | 41% | 5.43% | 1.2 | 8.08 (inactive) |  | 235 (inactive) | -0.9 (inactive) and -0.525 (inactive) and -0.59 (inactive) | 0.0217 (inactive) | 0.133 (active) | 0.0455 (inactive) | 0.104 (inactive) | 0.158 (active) | 0.109 (inactive) | 0.0178 (inactive) |  |  |
| CC(=O)Nc1nnc(S(N)(=O)=O)s1 | 12.8% | 1.01 | 21.8 | 0.85 | -6.35% | 5.19% | 1.12 | 10.5 (inactive) | 1.01 (inactive) | 242 (inactive) | 0.625 (inactive) and 0.37 (inactive) | 0.0405 (inactive) | 0.0426 (inactive) | 0.0184 (inactive) | -0.00169 (inactive) | 0.0403 (inactive) | 0.00614 (inactive) | 0.0491 (inactive) |  |  |
